# Assay outcomes: PubChem BioAssay, National Center for Advancing Translational Sciences (NCATS)
# Sampled rows, rich in hits. Any-hit rate of the full collection: about 8%.
# KB-3-1 tox – KB-3-1 parental cell cytotoxicity; Potency, µM (highest dose often 46.1 µM), usual class: cytotoxic; AID 1347075; 400,000 compounds, 1.4% hits; KB-3-1 viability, CellTiter-Glo ATP luminescence, 72 h; note: % is set by controls: 0 for no effect and ±100 for the full control effect; nearly all actives have a fitted effect of over 60% in size
#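 Luminescent ATP read-out (CellTiter-Glo) measures survival of drug-naive KB-3-1 cells after 72 h compound exposure at 37 °C. Titration series was screened from lowest to highest concentration, with DMSO vehicle plates as background controls.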
# SW480 rereplic – DNA re-replication induction in SW480 cells; SW480 DNA re-replication, Hoechst DNA content imaging, 48 h; Potency, µM (doses to about 46.1 µM), without a hit: at the top dose re-replication activation, usual class: activators; 340,000 compounds, 1.8% hits; AID 624297; note: % of control where 0% means no effect; nearly all actives have a fitted effect of over 55% in size
#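 Quantitative HTS format with DMSO vehicle controls; 48 hr drug incubation at 37 C, then 40 min Hoechst staining and scanning imager measurement at 405 nm excitation.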
# KB-V1 MDR tox – KB-V1 MDR subline cytotoxicity; AID 1347076; 400,000 compounds, 3.4% hits; Potency, µM (titrated, usually from 46.1 µM), usual class: cytotoxic; KB-V1 MDR cells viability, CellTiter-Glo, 72 h; note: % is set by controls: 0 for no effect and ±100 for the full control effect; nearly all actives have a fitted effect of over 60% in size
#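 Readout: CellTiter-Glo luminescence, 10 min after addition. Cells: KB-V1 MDR subline, 72 h at 37 degrees C with compound. Analysis: corrected, normalized data fitted to concentration-effect curves.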
# MCF10A rereplic – induces DNA re-replication in MCF 10a normal breast cells; MCF 10A DNA re-replication, Hoechst nuclear intensity, 48 h; Potency, µM (doses to about 46.1 µM), for the others: top-dose activity, positive = re-replication, actives largely listed as activators; 350,000 compounds, 2.9% hits; AID 624296; note: % of control where 0% means no effect; nearly all actives have a fitted effect of over 50% in size
# HT1080 IDH1KD tx – HT-1080 IDH1 knockdown cell toxicity (counter line) | Potency, µM (highest dose often 46.1 µM), without a hit: at the highest dose activity, negative = toxicity, actives largely listed as cytotoxic | 360,000 compounds, 2% hits | HT-1080 IDH1 knockdown viability, ATP luminescence, 48 h;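 note: 0% = DMSO wells and -100% = cell-free medium wells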
#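 IDH1KD HT-1080 cells, 750/well, RPMI + 5% FBS; compound pinned after 2 h settling; 48 h, 37 °C; CellTiter-Glo luminescence; % activity normalised to DMSO and no-cell wells; curves fitted, classed by r2 and efficacy.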
# HT1080-NT tox – kills 2HG-producing HT-1080-NT fibrosarcoma cells; 360,000 compounds, 1.6% hits; HT-1080-NT fibrosarcoma viability, CellTiter-Glo ATP luminescence, 48 h; Potency, µM (doses to about 46.1 µM), without a hit: at the highest dose activity, negative = less viability, hits mostly cytotoxic; AID 686970;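 note: NT is the 2HG producing partner of a matched IDH1 knockdown line; 0% = DMSO-treated cells and -100% = media-only wells without cells; nearly all actives have a fitted effect of over 55% in size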
#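 Read-out is CellTiter-Glo luminescence after 10 minutes at room temperature, following 48 hours' compound treatment of HT-1080-NT cells (750 cells/well, RPMI, 5% FBS, 37 degrees C).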
# An asterisk follows results filed as active; i = inactive; u = inconclusive; x = no result given. Calls come from the whole dose curve; as a rule, active = well fitted curve in the direction sought with a large enough effect; inconclusive = small, poorly fitted or top-dose-only effect, or another doubt; inactive = no such curve, though single readings can be large; an effect the other way counts as inactive or inconclusive. Potency is the fitted concentration of half-maximal effect.
SMILES,KB-3-1 tox,SW480 rereplic,KB-V1 MDR tox,MCF10A rereplic,HT1080 IDH1KD tx,HT1080-NT tox
O=c1[nH]ncc(N/N=C\c2cccnc2)c1Cl,i,-13%,u,7%,2%,-1%
COc1ccccc1-c1c(C#N)c(N)nc2c1CCc1ccccc1-2,13µM*,21µM*,16µM*,u,16µM*,15µM*
O=C(NCc1n[nH]c(=O)c2ccccc12)C1CC(=O)N(c2ccc(Cl)cc2)C1 (stereo not drawn),i,2%,i,1%,-4%,1%
CC(C)NC(=S)N/N=C1\CCCCC1C1CCCCC1 (stereo not drawn),u,u,u,18µM*,-8%,4%
Cc1c(C(=O)NCc2cccc(C(F)(F)F)c2)sc(=O)n1Cc1ccc(S(=O)(=O)N(C)C)cc1,u,x,u,x,-27%,-7%
COc1cc(-c2ncc3ccccn23)cc(OC)c1OC,i,-10%,15µM*,u,1%,3%
O=C(NCc1ccc(F)cc1)C(=O)Nc1nc(C23CC4CC(CC(C4)C2)C3)cs1,u,u,9.2µM*,18µM*,u,u
COCCN1C(=O)/C(=C/c2ccc(OCc3ccc(C(=O)O)cc3)c(OC)c2)SC1=Nc1ccccc1,i,-693%,21µM*,u,-17%,-22%
COc1ccc(-n2nc(C(=O)N3CCN(c4ccccc4OC)CC3)c3c4ccccc4n(C)c3c2=O)cc1Cl,i,x,i,x,x,x
COc1cccc(-n2c(=O)c3cc(OC)c(OC)cc3n(CC(=O)Nc3ccccc3)c2=O)c1,i,x,i,x,x,x
Cc1ccc(-c2nnc3ccc(SCC(=O)N4CCc5ccccc54)nn23)cc1,i,18%,i,14%,-1%,-7%
CN(C)C(CNC(=O)c1cccc(S(=O)(=O)NCc2ccccc2)c1)c1ccccc1 (stereo not drawn),i,6.5µM*,i,u,-3%,-15%
Cc1c(C(=O)NCc2ccc3c(c2)OCCO3)sc(=O)n1Cc1ccc(S(=O)(=O)N(C)C)cc1,u,x,9.2µM*,x,u,-1%
COc1ccc(C=C(c2nc3ccccc3s2)c2nc3ccccc3s2)cc1O,i,u,u,13µM*,u,u
Cc1ccc(Cl)cc1N1CCN(S(=O)(=O)c2ccc3[nH]c(=O)c(=O)[nH]c3c2)CC1,i,-93%,i,26%,-5%,-2%
CC1CCN(c2nnc(-c3ccccc3)c3ccccc23)CC1,i,1%,i,11µM*,-3%,2%
CC(=O)NC(CC(=O)OC(C)C(=O)Nc1ccc(Cl)cn1)c1ccccc1 (stereo not drawn),i,-12%,i,-1%,9%,0%
CCCC1=C(C(=O)OCC)C(c2ccc(F)cc2)n2ncnc2N1 (stereo not drawn),i,5%,i,11%,3%,5%
CN(C)S(=O)(=O)n1ccnc1,i,-12%,i,-7%,8%,2%
O=c1[nH]c(N/N=C/c2ccccc2Br)nnc1-c1ccccc1,i,x,i,u,-12%,-1%
Cc1cccc(N2CCc3c2nc2ccc(Br)cc2c3N)c1,i,-2%,i,-5%,u,u
COc1ccccc1CNc1ncnc2c1cnn2-c1ccc(C)cc1,i,x,i,x,x,x
O=C(COc1ccc(F)cc1)N(c1ccccn1)C1CCCCC1,i,-73%,21µM*,11%,17%,1%
Cc1cc(C)cc(-n2c(C)cc(C(=O)C(=O)Nc3nnc(C)s3)c2C)c1,i,x,i,x,x,x
C=C(C)C1CC=C(C)/C(=N/NC(=O)c2ccc(NC(=O)CC)cc2)C1 (stereo not drawn),i,3%,15µM*,-1%,-28%,19%
COc1ccc(C(=O)c2nccc3cc(OC)c(OC)cc23)cc1OC,i,0%,16µM*,4%,2%,-1%
CCc1ccc(NC(=O)CSc2nc3ccccc3c(=O)n2CCCC(=O)NCCCN2CCOCC2)cc1,i,u,i,u,18µM*,u
